Test results from the supplement of paper PMC10646978.
± gives the standard deviation.

How the values were obtained:
Conditions in all cases: modulator concentration 10 µM
[1] = tested on: RAW-Dual (murine macrophage reporter line); assay: NF-kB reporter (SEAP) activity fold change vs agonist alone; higher = enhanced NF-kB activity
Procedure, shortened: (§1)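 In 384-well plates holding 50 000 RAW-Dual murine macrophage reporter cells per well, compound at 10 μM final was pre-incubated for 1 hour at 37 °C, after which a PRR agonist was added overnight. Supernatant SEAP read with QUANTI-Blue at 620 nm absorbance reported NF-κB, and Lucia luciferase read with QUANTI-Luc luminescence reported IRF. Fold change values come from dividing each reporter signal by the mean of agonist-only control wells on the same plate, averaged over replicate plates with propagated errors.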

[2] = tested on: RAW-Dual (murine macrophage reporter line); assay: IRF reporter (Lucia luciferase) activity fold change vs agonist alone; higher = enhanced IRF activity
Procedure, shortened: as §1

[3] = tested on: RAW-Dual (murine macrophage reporter line); assay: viability score (confluency relative to resting cells, overnight) (fraction); higher = more viable, active = viable (0.7 or more)
Procedure, shortened: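 RAW-Dual macrophages in 384-well plates were exposed overnight to compound at 10 μM final. Confluency was imaged with IncuCyte, and two confluency masks were generated with IncuCyte software over all imaged wells. The viability score is confluency expressed relative to resting cells. Compounds were called viable if both masks exceeded 70% of resting cells.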

[4] = agonist: CpG ODN 1826 0.5 ug/mL

SMILES	NF-kB reporter [1, 4]	NF-kB reporter ([1]; agonist: LPS 0.1 ug/mL)	NF-kB reporter ([1]; agonist: MPLA […])	IRF reporter ([2]; agonist: 3'3'-cGAMP 10 ug/mL)	IRF reporter ([2]; agonist: LPS 0.1 ug/mL)	IRF reporter ([2]; agonist: MPLA […])	viability score [3]
CCS(=O)(=O)c1ccc(-c2cccc(NC(=O)CC3CCCC3)c2)nn1	1.19 ± 0.099	0.932 ± 0.073	1.01 ± 0.029	0.905 ± 0.033	0.973 ± 0.056	0.926 ± 0.13	0.999 (active)
Nc1ccn(C[C@@H](CO)OCP(=O)(O)O)c(=O)n1	1 ± 0.25	0.97 ± 0.057	0.961 ± 0.064	0.906 ± 0.03	1.3 ± 0.14	1.14 ± 0.16	1.01 (active)
Cc1ccc(-c2ncc(Cl)cc2-c2ccc(S(C)(=O)=O)cc2)cn1	1.03 ± 0.17	1.15 ± 0.33	0.973 ± 0.054	1.05 ± 0.038	1.29 ± 0.4	1.37 ± 0.1	1 (active)
CC12CCC3c4ccc(O)cc4CCC3C1CCC2OC(=O)CCC1CCCC1 (configuration not stated)	1.02 ± 0.093	0.997 ± 0.09	0.867 ± 0.082	0.969 ± 0.03	1.15 ± 0.15	1.21 ± 0.14	0.98 (active)
Brc1ccc(-c2cc(-c3ccccc3)nc(N3CCOCC3)n2)cc1	0.81 ± 0.087	0.995 ± 0.11	1.12 ± 0.13	0.977 ± 0.059	1.35 ± 0.25	1.59 ± 0.38	1.01 (active)
S=c1n(CN2CCOCC2)nc(-c2ccccc2Cl)n1-c1ccccc1	1.06 ± 0.059	0.985 ± 0.067	0.947 ± 0.074	0.944 ± 0.047	1.32 ± 0.18	1.16 ± 0.13	0.993 (active)
CS(=O)(=O)O.Cc1c(O)cccc1C(=O)N[C@@H](CSc1ccccc1)[C@H](O)CN1C[C@H]2CCCC[C@H]2C[C@H]1C(=O)NC(C)(C)C	0.399 ± 0.017	0.968 ± 0.08	1.29 ± 0.07	1.09 ± 0.056	1.26 ± 0.29	1.32 ± 0.46	0.987 (active)
Cl.O=C(O)/C=C/c1ccc(Cn2ccnc2)cc1	1.43 ± 0.19	1.32 ± 0.25	0.979 ± 0.069	0.909 ± 0.028	1.34 ± 0.23	0.87 ± 0.096	0.988 (active)
CN1CCC2(CC1)NC(=O)N(CC(=O)N1CCc3ccccc31)C2=O	0.927 ± 0.094	1.14 ± 0.096	0.942 ± 0.11	1.01 ± 0.063	1.18 ± 0.14	1.2 ± 0.1	1.02 (active)
Cn1c(=O)c2c(ncn2CC(O)CO)n(C)c1=O (configuration not stated)	1.02 ± 0.2	1.2 ± 0.35	1.08 ± 0.18	0.887 ± 0.066	1.32 ± 0.21	1.29 ± 0.23	0.996 (active)
NC(=O)N1CCC(CC(=O)N2CCC([C@H]3c4ncc(Br)cc4CCc4cc(Cl)cc(Br)c43)CC2)CC1	0.342 ± 0.047	0.434 ± 0.12	0.615 ± 0.19	0.325 ± 0.012	0.889 ± 0.23	1.2 ± 0.17	0.0582 (inactive)
CC(=O)Nc1ccc(S(=O)(=O)N2CCC(Oc3cc(C)nc(C)n3)C2)cc1 (configuration not stated)	0.919 ± 0.039	0.923 ± 0.098	1.04 ± 0.092	0.998 ± 0.08	0.936 ± 0.12	0.983 ± 0.32	0.97 (active)
CCOc1ccc(CC(=O)NC2(c3nc(-c4ccccc4)no3)CCCCC2)cc1OCC	0.697 ± 0.031	1.02 ± 0.095	0.93 ± 0.058	1.03 ± 0.049	1.24 ± 0.32	1.3 ± 0.37	0.979 (active)
COc1ccc(S(=O)(=O)NCc2ccnc(-c3ccncc3)c2)cc1Cl	0.831 ± 0.098	1.06 ± 0.1	0.964 ± 0.16	0.388 ± 0.02	0.969 ± 0.07	1.11 ± 0.11	0.999 (active)
CCCNCC(O)COc1ccccc1C(=O)CCc1ccccc1 (configuration not stated)	0.639 ± 0.086	0.988 ± 0.098	1.21 ± 0.066	0.989 ± 0.07	0.948 ± 0.095	0.869 ± 0.16	0.826 (active)
CCOC(=O)C1=C(N)OC(C)=C(C(=O)OC)C1c1cccnc1 (configuration not stated)	1.16 ± 0.085	1.11 ± 0.081	1.16 ± 0.074	1.21 ± 0.04	1.12 ± 0.12	1.09 ± 0.095	0.988 (active)
O=C(Nc1cc(C(F)(F)F)cc(C(F)(F)F)c1)c1cccc(Br)c1	1 ± 0.09	1.02 ± 0.079	0.911 ± 0.074	0.935 ± 0.028	1.55 ± 0.27	1.19 ± 0.26	1.01 (active)
COC(=O)c1ccc(C=NN=C2C(=O)Nc3ccccc32)cc1	0.968 ± 0.069	1.05 ± 0.09	0.995 ± 0.028	0.527 ± 0.028	1.09 ± 0.053	1.13 ± 0.11	0.998 (active)
CN1C(=O)C(=NNC(=O)COc2cccc(Br)c2)c2ccccc21	0.895 ± 0.06	0.978 ± 0.082	0.896 ± 0.054	0.954 ± 0.033	1.48 ± 0.16	1.16 ± 0.12	1.01 (active)
Cn1c(=O)cc(N2CCC[C@@H](N)C2)n(Cc2cc(F)ccc2C#N)c1=O.O=C(O)CCC(=O)O	0.0816 ± 0.0048	0.119 ± 0.014	0.376 ± 0.039	0.0243 ± 0.0016	0.262 ± 0.076	0.205 ± 0.069	0.128 (inactive)
Cc1ccc(S(=O)(=O)n2cnc3ccccc32)cc1	1.11 ± 0.091	1.04 ± 0.071	1.02 ± 0.041	0.861 ± 0.12	1.07 ± 0.09	0.993 ± 0.14	0.998 (active)
C[C@H](Oc1cc(-c2cnn(C3CCNCC3)c2)cnc1N)c1c(Cl)ccc(F)c1Cl	0.85 ± 0.069	0.896 ± 0.11	0.942 ± 0.08	1.03 ± 0.047	1.1 ± 0.23	1.17 ± 0.38	0.998 (active)
CC1(C)CCCC2(C)C1CCC1(C)OC(=O)CC12 (configuration not stated)	0.532 ± 0.077	0.669 ± 0.11	0.762 ± 0.026	0.943 ± 0.11	0.929 ± 0.07	1.37 ± 0.18	0.159 (inactive)
Cn1cc(CC(=O)NC2CCN(c3cc(C(F)(F)F)ncn3)CC2)c2ccccc21	1.45 ± 0.082	1.24 ± 0.1	1.13 ± 0.23	0.77 ± 0.039	1.24 ± 0.075	1.39 ± 0.1	0.929 (active)
COC(=O)C1=C(C)NC(C)=C(C(=O)O[C@@H]2CCCN(Cc3ccccc3)C2)[C@@H]1c1cccc([N+](=O)[O-])c1.Cl	0.323 ± 0.024	0.587 ± 0.034	1.31 ± 0.036	0.31 ± 0.018	1.05 ± 0.12	1.25 ± 0.18	0.997 (active)
COc1cc2c(cc1OC)CC(=O)N(CCCN(C)C[C@H]1Cc3cc(OC)c(OC)cc31)CC2.Cl	0.713 ± 0.056	0.855 ± 0.07	1.06 ± 0.097	0.962 ± 0.05	1.41 ± 0.11	1.57 ± 0.18	1.01 (active)
